Compound activity deposited in PubChem BioAssay by National Center for Advancing Translational Sciences (NCATS).
NPR1 antag – Natriuretic polypeptide receptor (hNpr1) antagonism - Primary qHTS. Atrial natriuretic peptide receptor 1 (Homo sapiens), P16066. HEK293 hNpr1 GloSensor cGMP, ANP-stimulated luminescence. Potency, µM (doses to about 46.3 µM), actives largely listed as inhibitors. actives 1.6% (n = 76,000). AID 1347048, 2019; calls by dose curve; also: nearly all actives have a fitted effect of over 60% in size
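HEK293 cells stably expressing human Npr1 and cGMP GloSensor pGS-40F, loaded 2 h with 2% GloSensor reagent, given compound 30 min at room temperature. Luminescence read before and 20 min after 0.1 nM hNppA.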
NIH3T3 tox – Cytotoxic Profiling in NIH 3T3 Cell Line of Diverse Libraries Using Quantitative High-Throughput Screening. AID 1345082, 2018. NIH 3T3 viability, CellTiter-Glo ATP luminescence, 48-72 h. Potency, µM (highest dose often 96.7 µM), actives largely listed as inhibitors. actives 4.3% (n = 94,000); also: nearly all actives have a fitted effect of over 55% in size
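ATP-dependent luminescence (CellTiter-Glo) served as the viability signal for NIH 3T3 cells treated with compound for 48 or 72 hr at 37 °C.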
HEK293 tox – Cytotoxic Profiling in HEK 293 Cell Line of Diverse Libraries Using Quantitative High-Throughput Screening. actives 6.6% (n = 94,000). Potency, µM (top dose mostly 115 µM), hits mostly inhibitors. HEK 293 viability, ATP luminescence (CellTiter-Glo), 48-72 h. AID 1345083, 2018; also: nearly all actives have a fitted effect of over 60% in size
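Luminescence from cellular ATP, measured with CellTiter-Glo, indicates HEK 293 viability. Cells plated at 250 cells/well are treated with compound for 48 or 72 hr at 37 degree Celsius before reagent addition.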
FLuc inh – Firefly luciferase inhibition profiling of diverse chemical library using quantitative high-throughput screening; Luciferin 4-monooxygenase (Photinus pyralis), P08659; purified P. pyralis luciferase, luminescence, biochemical; Potency, µM (highest dose often 115 µM), usual class: inhibitors; actives 2.5% (n = 76,000); also: nearly all actives have a fitted effect of over 65% in size
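Biochemical qHTS: compound (6-point titration) added to 10uM D-luciferin plus 10uM ATP in Tris acetate pH 7.5 buffer with Mg, Tween-20 and BSA, then purified enzyme at 10nM; light output imaged.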
Each line names hits and unclear results; the compound was inactive in the other large screens; ! = not confirmed by another sample. The list is not random: actives were taken first. Their share in the collection is about 11%. Unless noted, calls follow the shape of the dose curve; as a rule, active = well fitted curve in the direction sought with a large enough effect; inconclusive = small, poorly fitted or top-dose-only effect, or another doubt; inactive = no such curve, though single readings can be large; an effect the other way counts as inactive or inconclusive.

Cc1cccc(C(=O)N2CC(N(C)Cc3cccnc3)C2)c1	none
CN(C)c1ncc2c(n1)C(C)(C(=O)NCc1cccc(Cl)c1)CCC2 (centres undefined)	NIH3T3 tox inconclusive, HEK293 tox 100µM
COc1ccccc1CN1CCC2(CC1)OC(=O)N(Cc1ccccc1F)C2(C)c1ccccc1 (centres undefined)	NIH3T3 tox 28.2µM, HEK293 tox 35.5µM
COCCNC(=O)C1(C)CCc2cnc(NCc3ccccc3)nc21 (centres undefined)	NIH3T3 tox 89µM
COc1cc(F)ccc1-c1cc2c(ccn2CC2CCN(C)CC2)c(N2CCOCC2)n1	NIH3T3 tox 71µM, HEK293 tox 100µM
CSc1ccc(-c2cccc(CN3CCC(N[S+](=O)([O-])c4c(C)noc4C)CC3)c2)cc1	NIH3T3 tox 14µM, HEK293 tox inconclusive (no result: NPR1 antag, FLuc inh)
CCc1cccc(NC(=O)CC2CCCN(c3cnn(CC4CC4)c(=O)c3)C2)c1 (centres undefined)	NIH3T3 tox 40µM, HEK293 tox inconclusive
CC1Oc2ccc(NC(=O)c3c(F)cccc3F)cc2CN(Cc2ccc(Cl)cc2)C1=O (centres undefined)	NIH3T3 tox inconclusive, HEK293 tox 15.8µM
Cc1ccnc(NC(=O)C2c3ccccc3C(=O)N(CC(C)C)C23CCCC3)c1 (centres undefined)	NIH3T3 tox inconclusive, HEK293 tox inconclusive
CN1CCC(NC(=O)c2cccc3c2CCN3C(=O)C2CC2)CC1	none
Cc1nn(-c2ccccc2)c2c1C(C1CC1)N(C1CCCN(C(=O)c3ccc(F)cc3)C1)C2=O (centres undefined)	NIH3T3 tox inconclusive, HEK293 tox 32µM (no result: NPR1 antag, FLuc inh)
COC[C@@H]1CN(Cc2cn(C)nc2C)C[C@H]1c1ccncc1	none
Cc1cccc(OCCc2noc(C3CCCCN3C(=O)NC(C)C)n2)c1 (centres undefined)	NIH3T3 tox inconclusive, HEK293 tox inconclusive
O=C(Nc1nccs1)C1CC(=O)N(c2n[nH]c3cccc(F)c23)C1 (centres undefined)	NIH3T3 tox inconclusive, HEK293 tox inconclusive
CC1(c2noc(-c3ccccn3)n2)CCN(C(=O)CCCc2nc3ccccc3s2)CC1	NPR1 antag inconclusive, NIH3T3 tox inconclusive, HEK293 tox 39.8µM
Cc1cnc(CC2CCN(C(=O)C3CC3)CC2)n1Cc1ccccc1	NIH3T3 tox inconclusive
CC1=C[C@@H](CNC(=O)CC(C)(C)CC(=O)O)[C@H](C(C)C)C[C@H]1Cc1nc2ncccc2[nH]1	none
COCCNc1ncc(-c2ccsc2)c2c1OCC2	NIH3T3 tox inconclusive, HEK293 tox inconclusive, FLuc inh 22µM
Cc1ccc(CN2Cc3[nH]cnc3C[C@H]2C(=O)NCc2ccc(C(F)(F)F)cc2)cc1	NIH3T3 tox 100µM, HEK293 tox 71µM
O=C(NC1CCN(c2cc(-c3ccccc3)[nH]n2)CC1)c1cc(F)ccc1Cl	NIH3T3 tox inconclusive, HEK293 tox inconclusive
CC1(C)[C@H]2CC[C@@H](CNC(=O)c3cncc(Br)c3)[C@@H]1C2	NIH3T3 tox inconclusive, HEK293 tox 79µM
Cc1nc(-c2ccc(F)cc2)n(CC(=O)NCc2ccc(F)cc2)c(=O)c1CCO	none
CC(C)CCN1CC[C@@H]2OCC(=O)N(Cc3c[nH]c4ccccc34)[C@H]2CC1	NIH3T3 tox inconclusive, HEK293 tox 100µM
CC(C)CC(=O)N1CCOCC12CCN(Cc1ccc(C(C)C)cc1)CC2	NIH3T3 tox 71µM, HEK293 tox 100µM
CSc1cccc(NC(=O)COc2cccc(-c3nnc4n3CCCC4)c2)c1	HEK293 tox inconclusive
Cc1cccc(C(=O)NC2CCN(c3cc(-c4ccc(F)cc4)[nH]n3)CC2)c1	HEK293 tox inconclusive
O=C(Nc1ccc(-c2cccc(F)c2)cc1)C1CCCN1Cc1cnc[nH]1 (centres undefined)	NIH3T3 tox inconclusive, FLuc inh inconclusive
COc1ccc(C(=O)N2CCCC(n3c(C)cnc3C3CCC3)C2)cc1 (centres undefined)	HEK293 tox inconclusive (no result: NPR1 antag, FLuc inh)
Cc1cnc(CNC(=O)c2cc(CN3CCC(Cc4ccccc4)CC3)on2)cn1	HEK293 tox inconclusive
COc1ccccc1-c1[nH]ncc1CN1CCCC(C(=O)NCc2ccccc2)CCNC(=O)CC1 (centres undefined)	none
CN1CCCC2(C1)CN(C)c1ccc(C(=O)NCC3CCCCC3)cc12 (centres undefined)	NIH3T3 tox 89µM, HEK293 tox 112µM
CC1(C)C[C@H]2C[C@@H](O)[C@H](N3CCN(c4ccc(C(F)(F)F)cn4)CC3)[C@]2(O)CO1	HEK293 tox inconclusive (no result: NPR1 antag, FLuc inh)
COc1ccc(NC(=O)c2cc3sc(C)c(CN4CCCCC4)c3[nH]2)cc1OC	NIH3T3 tox 39.8µM, HEK293 tox inconclusive
COC(C)(C)C(=O)N1CCN(c2nc(-c3ccccc3)nc3c2CCC3)CC1	HEK293 tox 79µM
COc1cc(NC(=S)N[C@H]2CO[C@H]3[C@@H]2OC[C@H]3OC(=O)Nc2ccccc2)cc(OC)c1	none
CC1(C(=O)NCCCn2ccnc2)CCc2cnc(NCc3ccccc3)nc21 (centres undefined)	NIH3T3 tox 32µM
CC(=O)NCC1CN(S(=O)(=O)C(C)C)CC12CCCCC2 (centres undefined)	none (no result: NPR1 antag, FLuc inh)
Cc1noc(C)c1CN1CCNc2cc(Nc3ccccc3)ncc2C1	HEK293 tox inconclusive, FLuc inh 35.5µM
COc1ccc(CN2CCOc3nc(-c4cccc(NC(C)=O)c4)ncc3C2=O)cc1	NIH3T3 tox inconclusive, HEK293 tox 100µM
CN1c2cc(C(=O)N3CCN(c4ccccc4)CC3)ccc2C(=O)N2CCCCC21 (centres undefined)	HEK293 tox inconclusive
COc1cccc(NC(=O)[C@@H]2C[C@@H](c3cccc(C(F)(F)F)c3)N(CC3CCOCC3)C2)c1	NIH3T3 tox inconclusive, HEK293 tox inconclusive
CCN1c2cc(C(=O)Nc3cccc(C(=O)OC)c3)ccc2C(=O)N2CCCCCC21 (centres undefined)	NIH3T3 tox 17.8µM, HEK293 tox inconclusive
CNC(=O)CCn1ncc2cc(OCc3ccccc3-c3ccc(F)cc3F)ccc21	NIH3T3 tox inconclusive, HEK293 tox 79.4µM, FLuc inh inconclusive
CCN1CCN(C(=O)c2cc3n(n2)CC(c2ccc(Br)cc2)OC3)CC1 (centres undefined)	NIH3T3 tox inconclusive, HEK293 tox inconclusive
O=c1c2c(n(Cc3cccnc3)n1-c1ccccc1)CN(CC1CCOC1)CC2 (centres undefined)	NIH3T3 tox inconclusive
COc1ccccc1C(=O)NC1CCN(Cc2cccc(-c3cccs3)c2)CC1	NIH3T3 tox 32µM!, HEK293 tox 22µM! (no result: NPR1 antag, FLuc inh)
COC(=O)NC1CCN(c2nc3ncccc3o2)C1 (centres undefined)	none (no result: NPR1 antag, FLuc inh)
Cc1cccc(-c2cccc(CN3CCC(N[S+](=O)([O-])c4cccs4)CC3)c2)c1	NIH3T3 tox inconclusive, HEK293 tox 28µM (no result: NPR1 antag, FLuc inh)
O=C(CCC1CCCN(S(=O)(=O)c2ccccc2F)C1)NC1CCCCC1 (centres undefined)	NPR1 antag inconclusive, HEK293 tox 32µM
CCOc1ccccc1CN1CCC2(CCN(C(=O)C3CC3)CC2)Oc2ccccc21	NIH3T3 tox 25µM, HEK293 tox 45µM
COc1ccc(C(=O)N2CCC(n3c(C)cnc3C3CCC3)C2)cn1 (centres undefined)	none (no result: NPR1 antag, FLuc inh)
